Reference: PubChem BioAssay (Tox21)
Inconclusive results are not listed. A call without a number means that no potency is given here. A number with no mark means an inactive call. Calls of active or inactive are those of the source. Unless noted, calls follow the shape of the dose curve; as a rule, active = well fitted curve in the direction sought with a large enough effect in the repeat runs; inconclusive = weak or mixed curves; inactive = no such curve, though single readings can be large; an effect the other way counts as inactive or inconclusive.

Columns and labels:
[1] = qHTS assay to identify small molecule antagonists of the retinoid acid receptor (RAR) signaling pathway - cell viability counter screen (AID 1159551); also: nearly all actives have a fitted effect of over 35% in size
Outline: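 C3RL4 cells were seeded overnight at 37 C, then treated with compounds plus 1 uM (final) retinol for 6 h at 37 C. Viability was read as ATP by CellTiter-Glo luminescence after 30 min at room temperature.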

[2] = qHTS assay to identify small molecule antagonists of the retinoic acid receptor (RAR) signaling pathway (AID 1159552; also: nearly all actives have a fitted effect of over 50% in size; also: potency is read from the fitted curve at half-maximal effect)
Outline: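 Using a RARE-driven luciferase construct in C3RL4 cells, retinol at 1 uM final provided the agonist stimulus while compounds were co-applied. After 6 hours at 37 C, luminescence was recorded to flag inhibitors of retinol signaling.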

[3] = qHTS assay to identify small molecule agonists of the retinoic acid receptor (RAR) signaling pathway (AID 1159553)
Outline: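 C3RL4 cells carrying a RARE luciferase reporter were plated overnight at 37 C, then exposed to compounds in DMSO for 6 hr at 37 C and 5% CO2. Luminescence was read 30 min after luciferase reagent addition at room temperature.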

[4] = target: Luciferin 4-monooxygenase (Photinus pyralis) (UniProt P08659); assay: qHTS assay to identify small molecule inhibitors of firefly luciferase (AID 1224835); also: nearly all actives have a fitted effect of over 25% in size; also: potency is read from the fitted curve at half-maximal effect
Outline: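 Quantitative HTS format; KM concentrations of both substrates. Purified P. pyralis FLuc activity quantified from luminescence images.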

[5] = qHTS assay to identify small molecule agonists of the constitutive androstane receptor (CAR) signaling pathway - cell viability counter screen (AID 1224836); also: series mostly up to about 92 µM; nearly all actives have a fitted effect of over 45% in size
Outline: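 Multiplexed viability check: HepG2-CYP2B6-hCAR cells, 15-point compound dosing, 0.75 uM PK11195 final, 23 h at 37 C, CellTiter-Fluor fluorescence.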

[6] = qHTS assay to identify small molecule antagonists of the constitutive androstane receptor (CAR) signaling pathway - cell viability counter screen (AID 1224837); also: series mostly up to about 92 µM; nearly all actives have a fitted effect of over 45% in size
Outline: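 HepG2 cells stably expressing hCAR and a CYP2B6-2.2kb reporter were plated and pre-incubated 4 hr at 37 C/5% CO2, then given compounds at 15 concentrations plus 50 nM CITCO (final). After 23 hr, viability was read by CellTiter-Fluor fluorescence.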

[7] = target: Nuclear receptor subfamily 1 group I member 3 (Homo sapiens) (UniProt Q14994); assay: qHTS assay to identify small molecule antagonists of the constitutive androstane receptor (CAR) signaling pathway (AID 1224838); also: nearly all actives have a fitted effect of over 40% in size
Outline: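 HepG2 cells stably co-transfected with hCAR and a CYP2B6-2.2kb luciferase reporter were seeded 4 h before compound addition at 15 concentrations. Cells were stimulated with 50 nM CITCO (final) for 24 h at 37 C; luciferase luminescence was then read.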

[8] = qHTS assay to identify small molecule antagonists of the estrogen related receptor signaling pathway with the pleiotropic PPARgamma coactivator (PGC) from Tox21 10K library - cell viability counter screen (AID 1224840; active = well fitted cell-killing curve with a large enough effect in the repeat runs, not every such curve was filed as active; also: nearly all actives have a fitted effect of over 40% in size)
Outline: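 PGC/ERR cells were seeded at 2,000 cells/well and left 6 hours at 37 C/5% CO2 before pin-tool addition of compounds in DMSO. After 17.5 hours at 37 C, CellTiter-Fluor was added and fluorescence read 30 minutes later.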

[9] = qHTS assay to identify small molecule antagonists of the estrogen related receptor signaling pathway with the pleiotropic PPARgamma coactivator (PGC) from Tox21 10K library (AID 1224841; call rule not given here; also: series mostly up to about 92 µM; actives are mostly falling curves and most rising ones were filed inactive; nearly all actives have a fitted effect of over 50% in size)
Outline: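 PGC/ERR reporter cells were seeded at 2,000 cells/well and held 6 hours at 37 C/5% CO2 before pin-tool addition of compounds in DMSO. After 18 hours at 37 C, One-Glo was added and luminescence read after 30 minutes at room temperature.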

[10] = target: Thyrotropin receptor (Homo sapiens) (UniProt P16473); assay: qHTS assay to identify small molecule agonists of the thyroid stimulating hormone receptor (TSHR) signaling pathway (AID 1224843; calls by dose curve; also: nearly all actives have a fitted effect of over 45% in size)
Outline: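 Cell line HEK293 with TSHR; density 800/well. Exposure 30 min RT. Readout HTRF cAMP (cAMP-d2/anti-cAMP-cryptate), 1 h RT before reading.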

[11] = qHTS assay to identify small molecule antagonists of the estrogen related receptor (ERR) signaling pathway from Tox21 library - cell viability counter screen (AID 1224834); also: nearly all actives have a fitted effect of over 30% in size
Outline: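 ERR reporter cells were plated 6 h before compound addition, then exposed to test compounds in DMSO for 17.5 h at 37 C. Viability was read as CellTiter-Fluor fluorescence after a 30-minute incubation at 37 C.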

[12] = target: Nuclear receptor subfamily 1 group I member 3 (Homo sapiens) (UniProt Q14994); assay: qHTS assay to identify small molecule agonists of the constitutive androstane receptor (CAR) signaling pathway (AID 1224839); also: nearly all actives have a fitted effect of over 15% in size; also: potency is read from the fitted curve at half-maximal effect
Outline: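 Using human hepatoma HepG2 cells engineered with hCAR and a CYP2B6-2.2kb reporter, 15-concentration compound series were incubated 24 h alongside PK11195 at 0.75 uM final, with luminescence quantified afterwards.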

[13] = qHTS assay to identify small molecule agonists of the estrogen related receptor signaling pathway with the pleiotropic PPARgamma coactivator (PGC) from Tox21 10K library (AID 1224842); also: nearly all actives have a fitted effect of over 15% in size
Outline: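 PGC/ERR reporter cells (NTP line) were seeded 2,000 per well, rested 6 h at 37 C/5% CO2, then pin-dosed with compounds in DMSO for 18 h at 37 C; luciferase read by One-Glo luminescence after 30 min at room temperature.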

[14] = qHTS assay to identify small molecule antagonists of the estrogen related receptor (ERR) signaling pathway - cell viability counter screen (AID 1224818);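 also: series mostly up to about 46 µM; viability measured after 17.5 h of compound exposure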
Outline: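 ERR reporter cells plated 6 h at 37 C/5% CO2, then compounds in DMSO pin-transferred and incubated 17.5 h at 37 C. Viability read as CellTiter-Fluor fluorescence after 30 min at 37 C.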

[15] = qHTS assay to identify small molecule antagonists of the estrogen related receptor signaling pathway with the pleiotropic PPARgamma coactivator (PGC) cell viability counter screen (AID 1224822; also: series mostly up to about 46 µM)
Outline: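 PGC/ERR cells were seeded at 2,000 cells/well, rested 6 h at 37 C/5% CO2, then given compounds in DMSO by pin tool and incubated 17.5 h at 37 C. Viability came from CellTiter-Fluor fluorescence after 30 min.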

Luciferin 4-monooxygenase (Photinus pyralis), sequence (P08659 whole entry, looked up): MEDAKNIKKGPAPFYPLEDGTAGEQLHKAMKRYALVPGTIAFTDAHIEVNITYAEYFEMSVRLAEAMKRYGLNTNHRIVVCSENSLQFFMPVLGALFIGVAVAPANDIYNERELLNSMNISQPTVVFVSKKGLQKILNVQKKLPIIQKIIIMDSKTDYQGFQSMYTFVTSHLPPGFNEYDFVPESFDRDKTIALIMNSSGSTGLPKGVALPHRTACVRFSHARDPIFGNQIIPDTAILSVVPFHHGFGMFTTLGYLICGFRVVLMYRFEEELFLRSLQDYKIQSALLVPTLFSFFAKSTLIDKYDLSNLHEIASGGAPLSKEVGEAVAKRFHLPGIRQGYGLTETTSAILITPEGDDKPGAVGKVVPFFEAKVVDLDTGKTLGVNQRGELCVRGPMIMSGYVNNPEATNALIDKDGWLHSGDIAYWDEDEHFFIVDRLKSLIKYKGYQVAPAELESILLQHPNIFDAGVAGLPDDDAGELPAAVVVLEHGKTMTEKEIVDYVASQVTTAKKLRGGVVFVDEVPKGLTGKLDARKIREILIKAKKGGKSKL
Thyrotropin receptor (Homo sapiens), sequence (P16473 whole entry, looked up): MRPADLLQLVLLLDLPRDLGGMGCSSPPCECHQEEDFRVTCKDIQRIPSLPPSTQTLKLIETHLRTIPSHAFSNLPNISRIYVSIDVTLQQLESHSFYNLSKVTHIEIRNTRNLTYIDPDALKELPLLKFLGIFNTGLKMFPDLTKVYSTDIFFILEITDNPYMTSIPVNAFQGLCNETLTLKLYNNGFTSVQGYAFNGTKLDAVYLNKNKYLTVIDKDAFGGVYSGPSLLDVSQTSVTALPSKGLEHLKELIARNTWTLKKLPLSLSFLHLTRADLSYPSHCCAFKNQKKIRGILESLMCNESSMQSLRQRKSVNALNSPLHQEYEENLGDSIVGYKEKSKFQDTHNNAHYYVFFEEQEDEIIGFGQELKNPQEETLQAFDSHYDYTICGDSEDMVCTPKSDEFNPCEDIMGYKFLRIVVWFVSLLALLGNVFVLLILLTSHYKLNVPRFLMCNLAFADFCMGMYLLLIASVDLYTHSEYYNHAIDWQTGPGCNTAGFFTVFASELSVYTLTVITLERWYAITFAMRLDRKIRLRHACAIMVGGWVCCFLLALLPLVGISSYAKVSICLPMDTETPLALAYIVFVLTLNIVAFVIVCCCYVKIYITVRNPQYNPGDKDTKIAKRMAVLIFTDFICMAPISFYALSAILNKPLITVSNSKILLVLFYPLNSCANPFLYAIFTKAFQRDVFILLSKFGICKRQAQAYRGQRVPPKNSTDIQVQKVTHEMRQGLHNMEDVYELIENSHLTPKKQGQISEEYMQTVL
Nuclear receptor subfamily 1 group I member 3 (Homo sapiens), sequence (Q14994 whole entry, looked up): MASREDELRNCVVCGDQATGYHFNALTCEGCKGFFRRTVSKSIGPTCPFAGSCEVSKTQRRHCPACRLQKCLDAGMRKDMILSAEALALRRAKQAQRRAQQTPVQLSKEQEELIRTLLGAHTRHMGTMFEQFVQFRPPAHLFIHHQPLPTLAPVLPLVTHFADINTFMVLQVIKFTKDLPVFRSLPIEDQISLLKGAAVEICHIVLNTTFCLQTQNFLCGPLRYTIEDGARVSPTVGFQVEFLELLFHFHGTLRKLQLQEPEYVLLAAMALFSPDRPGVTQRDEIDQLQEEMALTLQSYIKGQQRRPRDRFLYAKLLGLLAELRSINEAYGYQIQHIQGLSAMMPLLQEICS

Row | SMILES | Potency [1] | Potency [2] | Potency [3] | Potency [4] | Potency [5] | Potency [6] | Potency [7] | Potency [8] | Potency [9] | Potency [10] | Potency [11] | Potency [12] | Potency [13] | outcome [14] | outcome [15]
1 | Oc1ccc(Cc2ccccc2)cc1 | inactive | inactive | inactive | 65.7 µM (active) | inactive | inactive | inactive | inactive | inactive | inactive |  |  |  |  | 
2 | CCCCOC(=O)/C=C\C(=O)OCCCC | inactive |  | inactive | inactive | inactive | inactive | inactive |  | inactive | inactive | inactive | inactive | inactive |  | 
3 | COC(=O)C(C)=O | inactive |  |  | inactive | inactive | inactive |  | inactive | inactive | inactive | inactive | inactive | inactive |  | 
4 | CC(C)(C)C(=O)OCOP(=O)(COCCn1cnc2c(N)ncnc21)OCOC(=O)C(C)(C)C | inactive | 3.76 µM (active) |  | inactive |  |  |  | inactive |  | inactive | inactive |  |  |  | 
5 | O=C(Cl)c1ccc([N+](=O)[O-])cc1 | inactive | inactive | inactive | inactive | inactive | inactive |  |  |  | inactive | inactive |  |  |  | 
6 | CNCC[C@@H](Oc1ccccc1C)c1ccccc1 | inactive |  | inactive | inactive | inactive | inactive |  | inactive |  | inactive | inactive | inactive | inactive |  | 
7 | C[C@H](CCC(=O)O)[C@H]1CC[C@H]2[C@@H]3[C@H](O)C[C@@H]4C[C@H](O)CC[C@]4(C)[C@H]3CC[C@]12C | inactive | inactive | inactive | 79.9 µM (active) | inactive | inactive |  | inactive | inactive | inactive |  |  |  |  | 
8 | N#Cc1cc2ccccc2c2ccccc12 | inactive | inactive | inactive |  | inactive | inactive |  |  |  |  | inactive | 27.4 µM (active) |  |  | 
9 | COc1ccccc1OC(=O)Oc1ccccc1OC | inactive |  |  | inactive | inactive | inactive |  | inactive |  | inactive | inactive | inactive |  |  | 
10 | CCC(C)N(C)C(=O)c1cc2ccccc2c(-c2ccccc2Cl)n1 (centres undefined) | inactive |  |  | inactive | inactive | inactive |  |  |  |  |  |  |  | inactive | inactive
11 | Cc1cc(CC(=O)O)c(C)n1-c1ccc(Cl)cc1 | inactive | inactive | inactive | inactive | inactive | inactive |  | inactive | inactive |  |  |  | inactive |  | 
12 | COC(=O)CSc1cc(N=c2sc(=O)n3n2CCCC3)c(F)cc1Cl | inactive |  |  | inactive | inactive | inactive |  | inactive |  | inactive | inactive |  |  |  | 
13 | CC1=CCC(C(C)C)C=C1 (centres undefined) | inactive |  |  | inactive | inactive | inactive | inactive |  |  |  | inactive | inactive |  |  | 
14 | Cc1ccc2c(ccc3ccccc32)c1 | inactive | inactive |  | 31.8 µM (active) | inactive | inactive | inactive | inactive |  | inactive | inactive |  |  |  | 
15 | O=C1c2cccc(O)c2C(=O)c2c(O)cc(CO)cc21 | inactive | inactive |  | inactive | inactive | inactive | inactive | inactive | inactive | inactive |  | inactive | inactive |  | 
16 | C=CC[N+]1([C@H]2C[C@H]3[C@@H]4CC[C@H]5C[C@H](OC(C)=O)[C@@H](N6CCCCC6)C[C@]5(C)[C@H]4CC[C@]3(C)[C@H]2OC(=O)CC)CCCCC1 | inactive |  | inactive | inactive | inactive | inactive | inactive | inactive |  | inactive | inactive |  | inactive |  | 
17 | O=C=NC1CCC(CC2CCC(N=C=O)CC2)CC1 (centres undefined) | inactive |  |  | inactive | inactive | inactive |  |  |  | inactive | inactive | inactive |  |  | 
18 | CN(C)CCCOc1nn(Cc2ccccc2)c2ccccc12 | inactive |  |  | inactive |  | inactive |  |  | inactive | inactive |  |  | inactive |  | 
19 | CN1CCC(=C2c3ccccc3CCc3sccc32)CC1 | inactive |  |  | inactive | inactive | inactive | inactive |  | inactive | inactive |  | inactive | inactive |  | 
20 | CCCCOC(O)CC (centres undefined) | inactive | inactive | inactive | inactive | inactive | inactive |  | inactive |  | inactive | inactive |  |  |  | 
21 | CCCC(C)C | inactive | inactive | inactive | inactive | inactive | inactive |  | inactive |  | inactive |  |  |  |  | 
22 | CC[C@H](C)[C@H](N)C(=O)O | inactive |  |  | inactive | inactive | inactive |  | inactive | inactive | inactive | inactive | inactive | inactive |  | 
23 | CCCCc1cc2ccccc2c(OCCN(C)C)n1 | inactive |  | inactive | inactive | inactive | inactive |  | inactive |  | inactive | inactive |  |  |  | 
24 | CCCCCc1ccc(N)cc1 | inactive | inactive | inactive |  | inactive | inactive | inactive | inactive |  | inactive | inactive | inactive |  |  | 
25 | CCCCCCc1ccc(N)cc1 | inactive | inactive |  |  | inactive | inactive | inactive | inactive | inactive | inactive |  | inactive | inactive |  | 
26 | CCOC(=O)C1=NN(c2ccccc2)C(=O)C1 | inactive | inactive | inactive | inactive | inactive | inactive |  | inactive |  | inactive | inactive |  |  |  | 
27 | CC[C@H](C)[C@@H](C(=O)O)n1sc2ccccc2c1=O | inactive |  | inactive | 17.8 µM (active) | inactive | inactive | inactive | inactive |  | inactive | inactive | inactive |  |  | 
